Assay outcomes deposited in PubChem by several laboratories.
NALP1 inh: inhibitors of NALP1 inflammasome in yeast; hit rate 0.61% among 280,000; AID 2071; inhibition, % at 10 µM; S. cerevisiae NALP1/ASC/caspase-1 growth, X-gal OD620, 72 h; in the data active = inhibition mostly above about 24%, no sharp cut-off; inactive = mostly below about 32%
A3G deaminase: blocks human APOBEC3G single-stranded DNA deamination; recombinant A3G, ssDNA deamination FAM/TAMRA fluorescence; Q9HC16; hit rate 0.28% among 330,000; inhibition, % at 20 µM;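 active = inhibition of at least 40% at 20 µM, with no more than 30% in the related APOBEC3A deaminase screen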;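 note: plate controls were DMSO wells with A3G for no effect and wells lacking A3G enzyme for full effect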
Target sequence (Q9HC16 whole entry, looked up): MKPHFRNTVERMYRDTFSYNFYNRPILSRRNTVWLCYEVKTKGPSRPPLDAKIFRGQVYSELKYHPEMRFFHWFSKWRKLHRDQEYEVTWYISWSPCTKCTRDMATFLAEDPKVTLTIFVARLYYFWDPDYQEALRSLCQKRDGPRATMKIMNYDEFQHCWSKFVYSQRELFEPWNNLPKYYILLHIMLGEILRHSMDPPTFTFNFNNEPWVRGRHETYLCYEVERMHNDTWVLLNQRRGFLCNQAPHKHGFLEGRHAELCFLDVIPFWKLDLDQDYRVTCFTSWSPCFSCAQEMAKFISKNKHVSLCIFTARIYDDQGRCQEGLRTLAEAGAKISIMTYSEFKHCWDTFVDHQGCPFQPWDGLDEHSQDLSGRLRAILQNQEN
PolyA inhibitor: yeast polyadenylation inhibition; hit rate 0.02% among 300,000; activity score, % at 12 µM; S. cerevisiae SKY197-pL101 polyadenylation reporter, beta-gal luminescence; efflux-impaired pdr1/pdr3 knockout yeast; score 100 = 6 SD above DMSO;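 active = lowest replicate activity score at least 50, where 100 means six control SD above control mean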;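 note: yeast exposed to compound for 9 h at 30 °C; higher score means more reporter readthrough which indicates perturbed polyadenylation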
A3A deaminase: blocks human APOBEC3A ssDNA deamination; inhibition, % at 20 µM; recombinant A3A, FAM/TAMRA ssDNA deamination fluorescence; P31941; hit rate 0.41% among 330,000;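 active = at least 40% inhibition at 20 µM here, with at most 30% in a related deaminase screen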;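 note: plate controls were A3A with DMSO for no effect and wells lacking A3A enzyme for full effect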
Target sequence (P31941 whole entry, looked up): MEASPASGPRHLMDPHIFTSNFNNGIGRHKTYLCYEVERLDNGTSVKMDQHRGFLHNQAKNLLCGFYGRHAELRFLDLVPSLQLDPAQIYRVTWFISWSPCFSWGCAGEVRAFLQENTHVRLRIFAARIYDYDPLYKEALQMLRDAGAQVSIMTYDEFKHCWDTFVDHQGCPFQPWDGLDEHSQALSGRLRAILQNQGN
The depositor's hits bear a star. Sampled rows, rich in hits. Any-hit rate of the full collection: about 1.2%.

Screening Nc1nc(-c2ccc(Oc3ccccc3)cc2)cs1 returned NALP1 inh 98*, A3G deaminase -7, PolyA inhibitor -18 and A3A deaminase -8.
`O=C(N/N=C/c1ccncc1)c1cccs1` gave NALP1 inh 14, A3G deaminase -5, PolyA inhibitor 4 and A3A deaminase -1.
Screening CCN(CC)CCn1c(NCc2ccccn2)nc2ccccc21 returned NALP1 inh 42*, A3G deaminase 5, PolyA inhibitor -12 and A3A deaminase 3.
`COc1cc2c(cc1OC)-c1n[nH]c(=S)n1C(C)(C)C2` gave NALP1 inh -10, A3G deaminase 48*, PolyA inhibitor -4 and A3A deaminase -6.
`CSc1ccc(/C=N/NC(=O)CN2CCN(Cc3ccccc3)CC2)cc1` gave NALP1 inh 30, A3G deaminase -6, PolyA inhibitor 3 and A3A deaminase -1.
COc1cccc2cc(-c3nc4ccccc4o3)c(=O)oc12 was read as NALP1 inh 6, A3G deaminase -1, PolyA inhibitor 103* and A3A deaminase 2.
Screening C#CCN(C)CCCOc1ccc(Cl)cc1Cl returned NALP1 inh 56*, A3G deaminase -5, PolyA inhibitor -4 and A3A deaminase 0.
`Cc1ccc2cc3cc(C(=O)NCCCN4CCc5ccccc5C4)oc3nc2c1` gave NALP1 inh 46*, A3G deaminase -4, PolyA inhibitor 11 and A3A deaminase 2.
Screening Cc1ccc(CN2CCC(c3cc(-c4ccc(Cl)cc4)n[nH]3)CC2)cc1 returned NALP1 inh 35*, A3G deaminase -7, PolyA inhibitor -3 and A3A deaminase -1.
O=C(N/N=C/c1cc(Cl)ccc1O)c1ccc(Br)cc1 was read as NALP1 inh 46*.
For CCn1cc([N+](=O)[O-])c(=O)c2cc(F)c(N3CCOCC3)cc21 the results were NALP1 inh 21, A3G deaminase 0, PolyA inhibitor -1 and A3A deaminase -15.
Screening CCCCNC(=O)c1cc(-c2ccc(OC)c(OC)c2)on1 returned NALP1 inh 43*, A3G deaminase 1, PolyA inhibitor 0 and A3A deaminase -3.
Cn1c(N)c(C(=O)CSc2nnc(-c3ccccc3F)n2N)c(=O)n(C)c1=O was read as A3G deaminase -4, PolyA inhibitor 7 and A3A deaminase -3.
`COc1ccc(CCNC(=O)C2CC(=O)N(C3CCCCC3)C2)cc1OC` (stereo not given) gave NALP1 inh -6, A3G deaminase 13, PolyA inhibitor -3 and A3A deaminase 0.
O=C(Nc1cccc(C(F)(F)F)c1)Nc1ccc2[nH]c(=O)[nH]c2c1 was read as NALP1 inh 28, A3G deaminase -4, PolyA inhibitor 19 and A3A deaminase 2.
Screening CCN(CC(=O)NCc1ccc(Cl)cc1)C(=O)c1ccc(S(=O)(=O)NCc2ccco2)cc1 returned NALP1 inh 9, A3G deaminase 1, PolyA inhibitor 7 and A3A deaminase -2.
`COCCn1cc(C(=S)N2CCOCC2)c2ccccc21` gave NALP1 inh 33*, A3G deaminase 5, PolyA inhibitor 2 and A3A deaminase 4.
For O=C(CSc1nc2ccccc2s1)Nc1ncccn1 the results were NALP1 inh -5, A3G deaminase -5, PolyA inhibitor 2 and A3A deaminase -4.
COc1ccc(NS(=O)(=O)c2ccc(N3CCCCC3)c(N)c2)cc1 was read as A3G deaminase -1 and A3A deaminase 2.
COC(=O)[C@H](C)NC(=O)NCc1ccc(S(N)(=O)=O)cc1 was read as NALP1 inh 15, A3G deaminase -6, PolyA inhibitor -8 and A3A deaminase 0.
O=C(O)c1ccccc1SC1CC(=O)N(c2ccccc2)C1=O (stereo not given) was read as NALP1 inh 57*, A3G deaminase -4, PolyA inhibitor -8 and A3A deaminase 2.
`CCN1CCN(c2ccc(S(=O)(=O)N3CCCCC3)cc2NC(=O)Cc2ccc(Cl)c(Cl)c2)CC1` gave A3G deaminase -11, PolyA inhibitor 8 and A3A deaminase -2.
CC(C)(C)OC(=O)N1CC(O)CC1C(=O)OCC(=O)c1ccccc1 (stereo not given) was read as NALP1 inh 19, A3G deaminase 0, PolyA inhibitor 2 and A3A deaminase 2.
`CC(C)(C#N)Nc1ccccc1` gave NALP1 inh 18*, A3G deaminase -7, PolyA inhibitor 17 and A3A deaminase -4.
For COC(=O)Nc1ccc(S(=O)(=O)NCc2ccccn2)cc1 the results were NALP1 inh -29, A3G deaminase -5, PolyA inhibitor 8 and A3A deaminase 0.
CCC1S/C(=C(\C#N)C(=O)NCc2ccco2)N(c2ccc(Br)cc2)C1=O (stereo not given) was read as NALP1 inh 22*, A3G deaminase -3, PolyA inhibitor 5 and A3A deaminase -2.
Screening COCCCN1C(=O)C(=O)/C(=C(/O)c2ccc(OC)cc2)C12C(=O)N(C)c1ccccc12 (stereo not given) returned NALP1 inh 39*, A3G deaminase 9, PolyA inhibitor -8 and A3A deaminase 3.
`O=c1[nH][nH]c(-c2ccccc2O)c1C(C[N+](=O)[O-])c1ccccc1` (stereo not given) gave A3G deaminase -5, PolyA inhibitor 10 and A3A deaminase 4.
Screening C(=N\N=C\c1ccccc1)/c1ccccc1 returned NALP1 inh 36*, A3G deaminase -4, PolyA inhibitor 0 and A3A deaminase -1.
For CC(=O)Oc1ccc2c(=O)c(-c3nc4ccccc4s3)coc2c1 the results were NALP1 inh 28*, A3G deaminase -12, PolyA inhibitor 9 and A3A deaminase 5.
CCCc1n(CC(O)COCC2CC=CCC2)c2ccccc2[n+]1C (stereo not given) was read as NALP1 inh 5, A3G deaminase 9, PolyA inhibitor 8 and A3A deaminase 37.
Screening O=C(CCC1CCCC1)NNC(=O)COc1ccc(Br)cc1 returned A3G deaminase -3 and A3A deaminase -2.
For COc1ccc(NC(=O)COc2nc(N(C)C)nc(N(C)C)n2)cc1 the results were NALP1 inh 28*, A3G deaminase -2, PolyA inhibitor 3 and A3A deaminase 0.
`COC(=O)COc1ccc2c(c1)O/C(=C\c1ccco1)C2=O` gave NALP1 inh 9, A3G deaminase -4, PolyA inhibitor -16 and A3A deaminase 5.
O=[N+]([O-])c1ccc(CNc2ccc(F)cc2)s1 was read as NALP1 inh 13, A3G deaminase 17, PolyA inhibitor -13 and A3A deaminase -8.
For Cc1ccc(NS(=O)(=O)c2ccc3c(c2)OCCCO3)cc1S(=O)(=O)N1CCOCC1 the results were A3G deaminase -8 and A3A deaminase 0.
CCOC(=O)c1cccc(NS(=O)(=O)Cc2ccccc2)c1 was read as NALP1 inh 44*, A3G deaminase -7, PolyA inhibitor 9 and A3A deaminase -5.
